This is an account of results in PubChem BioAssay AID588851 (Broad Institute, 2011).

The assay deals with CAAX prenyl protease 2 (Saccharomyces cerevisiae (strain ATCC 204508 / S288c)) (UniProt Q03530). Briefly: inhibition of Rce1p peptide cleavage – biochemical, plate reader, dry powder retest, dose response (AID 588851).

The structures appear in SMILES notation. Measured potencies and affinities stand elsewhere. Inconclusive results are not listed. The source made the active and inactive calls.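 The calls were made as follows: active = compounds that lower the signal with a fitted half-maximal concentration at most ten times the top valid dose; inconclusive = flat curve with moderate inhibition, or an unreliable fit; inactive = the rest.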

CAAX prenyl protease 2 (Saccharomyces cerevisiae (strain ATCC 204508 / S288c)), sequence (Q03530 whole entry, looked up): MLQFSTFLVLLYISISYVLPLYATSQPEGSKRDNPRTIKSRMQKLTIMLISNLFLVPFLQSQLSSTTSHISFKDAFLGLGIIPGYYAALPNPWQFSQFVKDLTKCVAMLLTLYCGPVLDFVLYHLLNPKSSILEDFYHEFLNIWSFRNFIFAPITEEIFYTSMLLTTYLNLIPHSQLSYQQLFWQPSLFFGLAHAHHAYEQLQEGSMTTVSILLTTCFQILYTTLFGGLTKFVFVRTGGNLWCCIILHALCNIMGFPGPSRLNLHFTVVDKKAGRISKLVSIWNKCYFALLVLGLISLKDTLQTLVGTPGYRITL

As for `O=C(CCNC(=O)N1CC(=O)Nc2ccccc21)NCCc1cccc(F)c1`, the result was inactive.
